RORgamma inh: ROR gamma (mouse) transcription inhibition; Drosophila S2 Gal4-RORgamma UAS-luciferase reporter, 20 h; hit rate 5.4% among 310,000; P51450; Potency, µM (series often up to 53.6 µM), for the others: at the highest dose activity change, negative = inhibition, most hits filed as inhibitors; AID 2551; note: % is set by controls: 0 for no effect and ±100 for the full control effect; nearly all actives have a fitted effect of over 60% in size
Target sequence (P51450 whole entry, looked up, the tested form may be a part): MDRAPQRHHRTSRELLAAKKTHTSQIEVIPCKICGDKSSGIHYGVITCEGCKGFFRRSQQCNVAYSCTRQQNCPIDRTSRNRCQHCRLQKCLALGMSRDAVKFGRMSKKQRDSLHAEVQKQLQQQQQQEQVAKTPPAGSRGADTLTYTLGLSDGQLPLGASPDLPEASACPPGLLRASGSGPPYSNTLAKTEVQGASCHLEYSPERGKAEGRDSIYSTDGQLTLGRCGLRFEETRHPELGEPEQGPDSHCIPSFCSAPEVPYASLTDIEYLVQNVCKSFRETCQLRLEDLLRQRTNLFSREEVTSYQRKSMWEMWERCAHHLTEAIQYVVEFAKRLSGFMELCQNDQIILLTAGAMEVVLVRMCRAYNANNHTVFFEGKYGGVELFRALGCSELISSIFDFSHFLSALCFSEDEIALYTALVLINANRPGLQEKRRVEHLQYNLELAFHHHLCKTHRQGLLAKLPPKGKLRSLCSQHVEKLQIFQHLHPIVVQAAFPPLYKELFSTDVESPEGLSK
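A Gal4/UAS one-hybrid system in insect cells: metallothionein-promoter Gal4–ROR gamma fusion plus Photinus luciferase reporter. Copper sulfate 700 uM final, 20 hr ambient incubation, luminescent detection after 10 min with reagent.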
Mito fusion act: inhibitors of mitochondrial division or activators of mitochondrial fusion; hit rate 0.23% among 320,000; S. cerevisiae fusion-defective mutant growth rescue, CellTiterGlo 48 h; Potency, µM (top dose mostly 46.1 µM), for the others: top-dose growth rescue (activation), usual class: activators; note: % of control where 0% means no effect; nearly all actives have a fitted effect of over 45% in size
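Growth-rescue viability read-out: after 48 h at the non-permissive 37C in glycerol/ethanol YPEG, yeast mitochondrial fusion mutants are measured by CellTiterGlo luminescence; compounds (23 nl pinned per well) restoring growth score as division inhibitors or fusion activators.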
Chronic BCR inh: blocks chronic active B-cell receptor signaling; ABC-DLBCL IkBa-CBG/CBR reporter, luminescence ratio, 4 h; Potency, µM (titrated, usually from 46.1 µM), for inactives: at the highest dose activity change, negative = inhibition, usual class: inhibitors; AID 493014; hit rate 0.05% among 340,000; active = well fitted inhibition curve with a large enough effect in the signal ratio, with a control signal flat, not every such curve was filed as active; inconclusive = small, poorly fitted or top-dose-only effect, or effect the other way, or a change in a side signal; the % refers to the signal ratio;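 note: plate controls were basal doxycycline-induced cells for no effect and cells given 10 µM MG132 for full effect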
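Compounds up to 46 uM were incubated four hours with TMD8 cells whose green CBG68 luciferase is fused to IkappaBalpha; red CBR luminescence normalised the signal, and concentration-effect curves were fitted to fusion, red and ratio data.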
uPA surface inh: cell surface uPA generation inhibition; cell surface uPA generation assay, qHTS; Potency, µM (series often up to 38.3 µM), without a hit: at the highest dose activity change, negative = inhibition, most hits filed as inhibitors; hit rate 0.31% among 330,000; AID 540303; active = well fitted inhibition curve with a large enough effect; inconclusive = small, poorly fitted or top-dose-only effect; inactive = no such curve, though single readings can be large or run the other way; tested in mouse RAW 264.7 cells; note: % is set by controls: 0 for no effect and ±100 for the full control effect; nearly all actives have a fitted effect of over 55% in size
a7 integrin act: activators of alpha7 integrin expression for muscular dystrophy | alpha7betagal myoblasts, beta-gal FDG fluorescence, 48 h | Potency, µM (top dose mostly 38.3 µM), without a hit: at the highest dose activation, usual class: activators | hit rate 0.064% among 350,000 | AID 624291;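 note: 100% = response of the positive control SU9516; nearly all actives have a fitted effect of over 60% in size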
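Alpha7betagal+/- myoblasts (passage 13) were plated 16-24 hr, then exposed to compounds (1:260 dilution of DMSO stock) for 48 hours at 37C. After MPER lysis, β-galactosidase reporter activity was read as FDG fluorescence (ex 480/em 540) after 30 minutes.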
Gal4-VP16 FLuc: inhibits Gal4-VP16 luciferase reporter, ROR gamma counter-screen | hit rate 3.5% among 310,000 | Potency, µM (doses to about 53.6 µM), without a hit: at the highest dose activity, negative = inhibition, actives largely listed as inhibitors | Drosophila S2 Gal4-VP16 UAS-luciferase, luminescence, 20 h;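 note: Gal4-VP16 expression switched on by copper sulfate through the metallothionein promoter; % is set by controls: 0 for no effect and ±100 for the full control effect; nearly all actives have a fitted effect of over 50% in size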
Active calls of the source: *; ? = inconclusive; . = not tested or not shown; [ ] = another dose, or the depositor's remark. Shown are actives, neighbours in structure and some others; about 5.5% of the full set was active somewhere. Unless noted, calls come from the whole dose curve; as a rule, active = well fitted curve in the direction sought with a large enough effect; inconclusive = small, poorly fitted or top-dose-only effect, or another doubt; inactive = no such curve, though single readings can be large; an effect the other way counts as inactive or inconclusive. Potency is the fitted concentration of half-maximal effect.

SMILES	RORgamma inh	Mito fusion act	Chronic BCR inh	uPA surface inh	a7 integrin act	Gal4-VP16 FLuc
Cc1c(Cl)cccc1NC(=O)NC1CCCCC1	8%	0%	?	-2%	21%	29%
CCC1=NN(C(=O)CCc2ccccc2)C(O)(C(F)(F)F)C1 (centres undefined)	13µM*	2%	15%	4%	3%	?
O=C1c2ccccc2C(=O)c2c([N+](=O)[O-])ccc(O)c21	-28%	-2%	21%	0%	-8%	6%
Cc1ccc(NC(=O)N2CCCc3ccccc32)cc1	31%	1%	-1%	-2%	9%	5%
CCc1ccccc1NC(=O)C/C(C)=N/NC(=O)COc1ccccc1C	11µM*	3%	?	-2%	-2%	?
COc1ccc(CN(CCC#N)C(=S)NC(=O)c2ccccc2)cc1	0.32µM*	0%	?	-4%	12%	0.56µM*
CC(Nc1nc(=S)nc(Nc2ccc(F)cc2)[nH]1)c1ccccc1 (centres undefined)	?	-1%	-2%	26%	-38%	?
COc1ccccc1/C=C/C=N/NC(=O)CN1CCN(S(=O)(=O)c2ccc(C)cc2)CC1	16µM*	-2%	-12%	-6%	3%	?
COc1ccc(NC(=S)NC(C)Cc2cccs2)cc1 (centres undefined)	14µM*	-1%	-24%	21%	-6%	2.8µM*
O=C(COC(=O)c1ccccc1)NCc1ccco1	2%	-2%	?	4%	29%	1%
Nc1cc2sc(-c3ccc(C(=O)O)cc3)nc2cc1Cl	10µM*	-6%	?	-7%	19%	11µM*
COc1ccc(-c2nnc(NC(=O)c3cc(Cl)ccc3Cl)o2)cc1	1.1µM*	20%	?	?	-2%	1.4µM*
CN(C)c1ccc(C(=O)Nc2nc3c(s2)CCCC3)cc1	5.6µM*	?	?	?	0%	11µM*
CCN(CC)c1ccc(/C=N/NC(=O)c2ccco2)c(O)c1	0.79µM*	1%	?	?	-3%	3.2µM*
COc1cccc([C@@H]2Oc3ccc(Br)cc3C[C@H]2OC(=O)NS(=O)(=O)c2ccc(C)cc2)c1	-12%	.	.	.	.	-16%
CCn1c(=O)c(C(=O)NNC(=O)c2ccc(Cl)cc2Cl)c(O)c2ccccc21	10µM*	-20%	-6%	1%	12%	?
CCOC(=O)Cn1c(CN(C)Cc2ccccc2)nc2c1c(=O)n(C)c(=O)n2C	.	.	.	-4%	-7%	.
Cc1ccc(NC(=S)NN2CCOCC2)c(C)c1	11µM*	-13%	-9%	-2%	1%	?
Cc1cc(Br)c(OCc2ccc(C(=O)N/N=C/c3ccc[nH]3)cc2)c(Br)c1	.	24%	-6%	0.18µM*	-58%	.
Cc1nc(NC(=O)c2ccccc2)sc1Cc1ccc2c(c1)OCO2	13µM*	15%	?	-13%	-2%	?
CC(=O)NC(=S)Nc1ccc(NC(=S)NC(=O)/C=C/c2ccco2)cc1	?	-2%	-6%	-4%	-40%	-16%
O=C(CSC1=NCCS1)NC(NC(=O)CSC1=NCCS1)c1ccccc1	?	3%	-14%	-12%	-21%	8%
Fc1ccc(C2=CC(c3ccco3)n3ncnc3N2)cc1 (centres undefined)	-27%	3%	3%	-1%	-13%	1%
O=C(NNC1=Nc2ccccc2SC1)c1cccc([N+](=O)[O-])c1	?	3%	?	-2%	-42%	-26%
CC(C)(C)c1ccc(-c2n[nH]c(=S)n2/N=C/c2ccncc2)cc1	?	0%	-2%	4%	0%	14µM*
SMILES	RORgamma inh	Mito fusion act	Chronic BCR inh	uPA surface inh	a7 integrin act	Gal4-VP16 FLuc
C=CC[C@@H]1C=C[C@H](ON=C(C)C)[C@H](CO)O1	-8%[10 µM]	.	.	.	.	-8%[10 µM]
Cn1c(N/N=C/c2c[nH]c3ccccc23)nc2ccccc21	1µM*	-8%	?	-12%	-43%	4µM*
CCC(=O)N1CCc2cc(S(=O)(=O)Nc3ccc4c(c3)OCCO4)ccc21	?	-2%	?	-4%	-46%	?
COc1cc(OC)cc(-c2n[nH]c(=S)n2-c2ccc3c(c2)OCCO3)c1	0.35µM*	-1%	3%	-8%	5%	3%
Cc1nc2ccccc2c(=O)n1/N=C/c1ccccc1O	?	1%	0%	-2%	9%	?
COc1cc2c(cc1OC)C(C)N(C(=O)c1c(-c3ccccc3)noc1C)CC2 (centres undefined)	4%	0%	?	6.3µM*	0%	0%
O=[N+]([O-])/C=C/c1cc2ccccc2[nH]1	10µM*	3%	?	?	-46%	?
CCOc1ccc(-c2cnc3n2CCC3)cc1	16µM*	11%	-3%	-9%	-6%	-27%
CCOC(=O)COc1cccc2c(=O)n(CC(=O)NCCc3ccc(OC)c(OC)c3)ccc12	-14%	-1%	1%	.	.	-8%
COc1ccc(/C=C2\SC(=S)N(CCC(=O)NCCCn3ccnc3)C2=O)cc1	7%	20%	?	2%	-31%	9%
Cc1ccc(C)c(N(C)C(=O)CCS(=O)(=O)c2cccc3nonc23)c1	-19%	-1%	5%	-1%	9%	-7%
CC1CCC2=NN(C(=O)c3ccco3)C(O)(C(F)(F)F)C2C1 (centres undefined)	42%	7%	-2%	1%	-8%	-18%
CCOc1ccc(S(=O)(=O)O)c2cccnc12	-19%	.	.	.	.	-18%
CCCc1cc(=O)oc2c3c(cc(OCC(=O)N[C@@H](C)C(=O)O)c12)OC(C)(C)CC3	8%	2%	1%	4%	-12%	-6%
Oc1ccccc1/C=N/n1c(COc2ccccc2)n[nH]c1=S	11µM*	-7%	?	-2%	?	-29%
CC(C)c1ccc(NC(=S)Nc2ccc3[nH]c(=O)[nH]c3c2)cc1	?	-6%	5%	-4%	0%	?
COCc1cc(=O)[nH]c(Nc2nc3ccc(C)cc3o2)n1	4.5µM*	30%	?	-9%	-56%	3.2µM*
CCn1c(C)nc2cc(C(=O)N/N=C(\C)c3ccc(OC)cc3O)ccc21	1µM*	2%	3%	2%	-15%	2.8µM*

From PubChem
